Test results published in the supplement of paper PMC10849652.
Of roughly 8,800 targets only a part is listed; those with a hit were picked by preference. About 0.5% of all pairs of compound and target were hits.

Tests used:
Test in all cases: log2 fold change, soluble protein after heating vs DMSO (PISA); higher = thermal stabilisation; K562 lysate, 10 uM; active = over 0.2 and 3.5 SD of the protein, either way, in both replicates (recomputed)
[1] = compound: Cc1cn(-c2cc(NC(=O)c3ccc(C)c(Nc4nccc(-c5cccnc5)n4)c3)cc(C(F)(F)F)c2)cn1 [nilotinib]
How it was run: (§1)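 The values are log-two fold changes in thermal stability compared with solvent controls and come from duplicates. They were obtained by TMTpro 16plex LC-MS/MS, with channel sums equalised, on the supernatant after 21,000xg for 90 min. That supernatant came from crude K562 extract at 1 mg/mL protein treated with 10 μM compound for 30 min, heated for 3 min across 48°C-58°C, pooled and brought to 0.5% NP-40 at 4°C.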

[2] = compound: Cc1nc(Nc2n[nH]c3c2CN(C(=O)N[C@H](CN(C)C)c2ccccc2)C3(C)C)c2sccc2n1
How it was run: as §1

[3] = compound: Cc1nc(Nc2ncc(C(=O)Nc3c(C)cccc3Cl)s2)cc(N2CCN(CCO)CC2)n1 [dasatinib]
How it was run: as §1

[4] = compound: Cc1ncc(-c2ccnc(Nc3ccc(S(C)(=O)=O)cc3)n2)n1C(C)C
How it was run: as §1

[5] = compound: Cn1cc(-c2ccc3c(c2)CCN3C(=O)Cc2cccc(C(F)(F)F)c2)c2c(N)ncnc21
How it was run: as §1

[6] = compound: Cn1cc(CNCC2CCN(c3ncc(C(=O)NO)cn3)CC2)c2ccccc21 [quisinostat]
How it was run: as §1

[7] = compound: Cn1cncc1[C@@](N)(c1ccc(Cl)cc1)c1ccc2c(c1)c(-c1cccc(Cl)c1)cc(=O)n2C [tipifarnib]
How it was run: as §1

[8] = compound: NC(=O)Nc1cc(-c2cccc(F)c2)sc1C(=O)N[C@H]1CCCNC1
How it was run: as §1

[9] = compound: NC(=O)c1cnc(N[C@@H]2CCCC[C@@H]2N)nc1Nc1cccc(-n2nccn2)c1
How it was run: as §1

[10] = compound: NC1(c2ccc(-c3nc4ccn5c(=O)[nH]nc5c4cc3-c3ccccc3)cc2)CCC1
How it was run: as §1

Measured: log2 fold change

SPATA5 (UniProt Q8NB90)
inactive: [1] 0.001 | [2] 0.006 | [3] -0.052 | [4] -0.002 | [5] 0.011 | [6] -0.023 | [7] -0.002 | [8] 0.03 | [9] 0.001 | [10] -0.064

SLC7A5 (UniProt Q01650)
inactive: [1] 0.022 | [2] 0.008 | [3] 0.055 | [4] 0.014 | [5] 0.008 | [6] -0.106 | [7] 0.003 | [8] 0 | [9] -0.029 | [10] -0.003

SQLE (UniProt Q14534)
inactive: [1] 0.082 | [2] 0.014 | [3] -0.09 | [4] -0.039 | [5] 0.024 | [6] 0.191 | [7] 0.018 | [8] -0.014 | [9] -0.032 | [10] -0.034

SMG6 (UniProt Q86US8)
inactive: [1] -0.067 | [2] 0.028 | [3] 0.048 | [4] 0.079 | [5] 0.082 | [6] -0.05 | [7] -0.065 | [8] 0.028 | [9] 0.065 | [10] 0.011

SMAD9 (UniProt O15198)
inactive: [1] 0.066 | [2] 0.054 | [3] 0.062 | [4] -0.028 | [5] -0.038 | [6] -0.036 | [7] -0.021 | [8] 0.016 | [9] 0.02 | [10] -0.065

SYK (UniProt P43405)
inactive: [1] 0.02 | [2] -0.031 | [3] -0.067 | [4] 0 | [5] 0.01 | [6] -0.077 | [7] -0.002 | [8] -0.095 | [10] -0.064

SLC40A1 (UniProt Q9NP59)
inactive: [1] 0.009 | [2] 0.131 | [3] -0.077 | [4] 0.015 | [5] -0.02 | [6] -0.079 | [7] -0.118 | [8] 0.167 | [9] -0.035 | [10] -0.185

STK17B (UniProt O94768)
inactive: [1] -0.006 | [2] -0.022 | [3] -0.063 | [4] -0.197 | [5] 0.065 | [6] -0.255 | [7] -0.08 | [8] 0.634 | [10] -0.021

SMC2 (UniProt O95347)
Chain of UniProt O95347 (O95347 whole entry, looked up): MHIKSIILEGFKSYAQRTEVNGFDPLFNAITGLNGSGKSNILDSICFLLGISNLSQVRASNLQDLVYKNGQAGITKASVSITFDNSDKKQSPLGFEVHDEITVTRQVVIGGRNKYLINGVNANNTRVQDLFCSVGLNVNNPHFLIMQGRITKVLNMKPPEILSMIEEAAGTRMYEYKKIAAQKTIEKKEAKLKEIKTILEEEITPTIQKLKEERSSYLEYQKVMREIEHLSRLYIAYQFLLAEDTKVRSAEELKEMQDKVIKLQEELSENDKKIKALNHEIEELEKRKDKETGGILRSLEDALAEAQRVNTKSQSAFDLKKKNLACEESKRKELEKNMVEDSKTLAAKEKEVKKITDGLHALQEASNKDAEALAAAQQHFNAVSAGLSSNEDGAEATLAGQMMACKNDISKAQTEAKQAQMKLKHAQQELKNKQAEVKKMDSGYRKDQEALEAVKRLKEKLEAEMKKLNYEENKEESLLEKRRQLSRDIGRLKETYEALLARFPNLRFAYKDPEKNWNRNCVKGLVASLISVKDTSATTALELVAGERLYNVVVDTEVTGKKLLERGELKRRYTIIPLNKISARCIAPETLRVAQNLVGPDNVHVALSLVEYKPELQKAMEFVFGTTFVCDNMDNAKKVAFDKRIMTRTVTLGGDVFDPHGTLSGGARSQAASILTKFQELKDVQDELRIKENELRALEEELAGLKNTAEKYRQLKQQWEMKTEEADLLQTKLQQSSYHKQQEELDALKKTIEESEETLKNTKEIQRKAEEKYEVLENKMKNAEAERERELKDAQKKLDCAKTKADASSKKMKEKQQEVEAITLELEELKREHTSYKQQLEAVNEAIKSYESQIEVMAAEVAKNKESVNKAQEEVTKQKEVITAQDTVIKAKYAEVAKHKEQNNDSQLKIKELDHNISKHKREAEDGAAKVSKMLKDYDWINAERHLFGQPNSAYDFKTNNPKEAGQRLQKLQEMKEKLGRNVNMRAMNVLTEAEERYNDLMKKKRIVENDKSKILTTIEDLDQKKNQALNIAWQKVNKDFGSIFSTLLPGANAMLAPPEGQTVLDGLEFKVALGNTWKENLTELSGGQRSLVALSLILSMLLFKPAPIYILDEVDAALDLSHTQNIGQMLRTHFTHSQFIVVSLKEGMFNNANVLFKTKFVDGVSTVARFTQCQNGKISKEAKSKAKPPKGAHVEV
inactive: [1] -0.017 | [2] -0.005 | [3] -0.036 | [4] 0.007 | [5] 0.025 | [6] -0.023 | [7] 0.024 | [8] 0.034 | [9] 0.017 | [10] -0.003

STK11IP (UniProt Q8N1F8)
Chain of UniProt Q8N1F8 (Q8N1F8 whole entry, looked up): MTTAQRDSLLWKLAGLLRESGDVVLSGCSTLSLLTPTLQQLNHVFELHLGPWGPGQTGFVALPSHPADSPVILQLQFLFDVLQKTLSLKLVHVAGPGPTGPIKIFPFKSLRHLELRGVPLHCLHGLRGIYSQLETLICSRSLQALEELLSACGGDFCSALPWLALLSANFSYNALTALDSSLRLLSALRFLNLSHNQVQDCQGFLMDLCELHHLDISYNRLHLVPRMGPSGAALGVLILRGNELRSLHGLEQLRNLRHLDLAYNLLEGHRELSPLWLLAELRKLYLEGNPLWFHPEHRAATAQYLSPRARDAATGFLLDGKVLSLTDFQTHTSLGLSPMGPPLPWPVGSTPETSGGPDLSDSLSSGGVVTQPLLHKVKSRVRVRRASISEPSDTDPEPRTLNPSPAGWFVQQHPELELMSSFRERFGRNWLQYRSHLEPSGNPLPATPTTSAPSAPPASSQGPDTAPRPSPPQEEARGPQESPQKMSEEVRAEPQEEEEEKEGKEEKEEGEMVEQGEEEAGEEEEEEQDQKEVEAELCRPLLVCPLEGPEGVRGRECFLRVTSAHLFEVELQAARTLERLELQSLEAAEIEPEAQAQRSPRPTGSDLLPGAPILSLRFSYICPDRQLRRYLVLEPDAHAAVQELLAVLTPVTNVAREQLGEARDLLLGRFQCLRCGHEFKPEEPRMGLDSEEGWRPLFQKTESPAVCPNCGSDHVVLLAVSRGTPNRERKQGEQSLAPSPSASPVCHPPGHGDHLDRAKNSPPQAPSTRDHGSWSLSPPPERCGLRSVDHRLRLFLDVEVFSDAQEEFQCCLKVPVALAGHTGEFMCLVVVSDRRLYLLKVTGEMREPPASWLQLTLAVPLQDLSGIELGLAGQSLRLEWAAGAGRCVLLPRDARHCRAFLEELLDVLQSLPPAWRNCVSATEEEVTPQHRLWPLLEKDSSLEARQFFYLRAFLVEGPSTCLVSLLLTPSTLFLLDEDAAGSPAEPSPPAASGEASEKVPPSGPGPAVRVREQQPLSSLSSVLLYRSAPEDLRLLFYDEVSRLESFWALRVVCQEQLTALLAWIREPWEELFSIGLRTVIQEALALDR
inactive: [1] 0.065 | [2] 0.001 | [3] -0.053 | [4] -0.045 | [5] -0.016 | [6] -0.029 | [7] -0.033 | [8] -0.012 | [9] -0.014 | [10] 0.037

SLU7 (UniProt O95391)
inactive: [1] -0.052 | [2] 0.045 | [3] -0.025 | [4] 0.047 | [5] 0.013 | [6] 0.244 | [7] -0.029 | [8] 0.086 | [10] 0.016

SRSF9 (UniProt Q13242)
inactive: [1] 0.02 | [2] 0.01 | [3] -0.079 | [4] 0.02 | [5] -0.005 | [6] 0.008 | [7] 0.047 | [8] -0.012 | [9] 0.029 | [10] -0.002

SH3BP2 isoform 4 (UniProt P78314)
inactive: [3] -0.027 | [5] -0.107 | [6] -0.111 | [8] 0.019 | [9] 0.141 | [10] 0.048

SNUPN (UniProt O95149)
Chain of UniProt O95149 (O95149 whole entry, looked up): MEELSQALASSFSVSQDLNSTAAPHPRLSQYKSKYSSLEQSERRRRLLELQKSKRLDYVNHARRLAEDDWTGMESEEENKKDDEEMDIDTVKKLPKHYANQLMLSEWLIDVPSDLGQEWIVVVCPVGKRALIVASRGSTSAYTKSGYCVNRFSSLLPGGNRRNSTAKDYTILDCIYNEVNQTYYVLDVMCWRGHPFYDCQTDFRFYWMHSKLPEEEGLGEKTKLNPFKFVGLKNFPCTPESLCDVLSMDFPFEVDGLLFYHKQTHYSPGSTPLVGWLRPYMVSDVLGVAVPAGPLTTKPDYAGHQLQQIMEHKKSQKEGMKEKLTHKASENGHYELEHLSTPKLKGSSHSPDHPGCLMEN
active: [10] -0.482
inactive: [1] -0.007 | [2] -0.013 | [4] 0.005 | [6] 0.128 | [7] -0.015 | [8] 0.042 | [9] -0.115

SHB (UniProt Q15464)
inactive: [3] 0.05 | [5] 0.004 | [6] 0.072 | [8] -0.026 | [9] -0.02 | [10] -0.01

SLC25A44 (UniProt Q96H78)
active: [3] -0.539
inactive: [5] -0.162 | [6] -0.025 | [8] 0.044 | [9] 0.005 | [10] 0.363

SNAP23 isoform 2 (UniProt O00161)
Chain of UniProt O00161 (O00161 whole entry, looked up): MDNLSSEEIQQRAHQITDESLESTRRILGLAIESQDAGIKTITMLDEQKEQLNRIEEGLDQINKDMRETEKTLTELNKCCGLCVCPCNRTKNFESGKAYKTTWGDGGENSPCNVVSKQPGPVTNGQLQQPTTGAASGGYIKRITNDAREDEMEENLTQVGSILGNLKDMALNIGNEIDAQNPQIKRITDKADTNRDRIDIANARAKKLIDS
inactive: [1] 0.011 | [2] -0.041 | [4] -0.054 | [7] -0.016 | [9] 0.046 | [10] -0.116

STAR (UniProt P49675)
inactive: [1] 0.037 | [2] -0.092 | [3] 0.046 | [4] -0.019 | [5] 0.011 | [6] -0.041 | [7] 0.203 | [8] -0.135 | [10] -0.146

SRGN (UniProt P10124)
Chain of UniProt P10124 (P10124 whole entry, looked up): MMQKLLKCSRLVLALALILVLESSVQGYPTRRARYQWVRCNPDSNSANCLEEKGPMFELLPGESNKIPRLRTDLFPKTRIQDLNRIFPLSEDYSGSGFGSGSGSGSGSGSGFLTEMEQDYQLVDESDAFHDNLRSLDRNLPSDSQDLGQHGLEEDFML
inactive: [3] 0.003 | [5] -0.062 | [6] -0.026 | [8] 0 | [9] 0 | [10] -0.086

STK26 isoform 3 (UniProt Q9P289)
inactive: [3] 0.181 | [5] -0.028 | [6] 0.093 | [8] 0.203

SLC35A3 isoform 2 (UniProt Q9Y2D2)
Chain of UniProt Q9Y2D2 (Q9Y2D2 whole entry, looked up): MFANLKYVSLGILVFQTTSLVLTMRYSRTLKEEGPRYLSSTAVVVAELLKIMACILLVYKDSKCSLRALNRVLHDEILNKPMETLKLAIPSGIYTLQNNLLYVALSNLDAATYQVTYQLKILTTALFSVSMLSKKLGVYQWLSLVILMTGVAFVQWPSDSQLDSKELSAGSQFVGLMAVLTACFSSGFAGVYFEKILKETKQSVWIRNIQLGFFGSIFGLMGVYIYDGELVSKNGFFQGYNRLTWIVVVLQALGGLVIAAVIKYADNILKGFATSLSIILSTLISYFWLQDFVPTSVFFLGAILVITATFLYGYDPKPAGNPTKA
inactive: [1] 0.02 | [2] -0.001 | [4] -0.049 | [6] -0.241 | [7] 0.069 | [8] 0 | [9] 0.019 | [10] 0.056

SLCO4A1 (UniProt Q96BD0)
inactive: [1] -0.006 | [2] 0.044 | [4] 0.008 | [7] 0.076

SLC12A6 isoform 2 (UniProt Q9UHW9)
inactive: [3] -0.072 | [5] 0.206 | [6] -0.011 | [8] -0.055 | [9] -0.043 | [10] 0.039

SLC22A18 (UniProt Q96BI1)
inactive: [6] -0.027 | [8] -0.032 | [9] 0.029 | [10] 0.007

SLC39A13 (UniProt Q96H72)
inactive: [10] -0.018

SORBS3 (UniProt O60504)
inactive: [3] 0.005 | [5] -0.019 | [6] -0.088 | [8] 0.022 | [9] 0.036 | [10] -0.019

SPAG1 (UniProt Q07617)
inactive: [6] -0.037 | [8] 0.007 | [9] 0.164

STK3 isoform 2 (UniProt Q13188)
Chain of UniProt Q13188 (Q13188 whole entry, looked up): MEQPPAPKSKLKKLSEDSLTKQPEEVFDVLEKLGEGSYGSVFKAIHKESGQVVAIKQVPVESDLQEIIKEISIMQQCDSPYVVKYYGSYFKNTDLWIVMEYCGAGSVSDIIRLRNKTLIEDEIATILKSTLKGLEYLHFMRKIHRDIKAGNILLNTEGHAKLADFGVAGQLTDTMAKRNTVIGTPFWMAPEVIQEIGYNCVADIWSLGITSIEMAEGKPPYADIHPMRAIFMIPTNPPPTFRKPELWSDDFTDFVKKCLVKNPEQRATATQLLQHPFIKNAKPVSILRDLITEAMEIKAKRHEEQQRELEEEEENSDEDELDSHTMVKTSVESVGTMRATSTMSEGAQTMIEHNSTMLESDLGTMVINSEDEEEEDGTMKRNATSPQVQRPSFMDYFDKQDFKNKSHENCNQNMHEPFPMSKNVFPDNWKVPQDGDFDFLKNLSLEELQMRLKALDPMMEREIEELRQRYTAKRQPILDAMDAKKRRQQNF
inactive: [1] 0.015 | [2] 0.274 | [3] 0.132 | [4] 0.179 | [5] 0.276 | [6] -0.077 | [7] -0.014 | [9] 0.108 | [10] -0.01

TAOK2 isoform 2 (UniProt Q9UL54)
inactive: [1] 0.109 | [2] 0.013 | [4] -0.01 | [7] 0.031

STAU1 isoform 3 (UniProt O95793)
Chain of UniProt O95793 (O95793 whole entry, looked up): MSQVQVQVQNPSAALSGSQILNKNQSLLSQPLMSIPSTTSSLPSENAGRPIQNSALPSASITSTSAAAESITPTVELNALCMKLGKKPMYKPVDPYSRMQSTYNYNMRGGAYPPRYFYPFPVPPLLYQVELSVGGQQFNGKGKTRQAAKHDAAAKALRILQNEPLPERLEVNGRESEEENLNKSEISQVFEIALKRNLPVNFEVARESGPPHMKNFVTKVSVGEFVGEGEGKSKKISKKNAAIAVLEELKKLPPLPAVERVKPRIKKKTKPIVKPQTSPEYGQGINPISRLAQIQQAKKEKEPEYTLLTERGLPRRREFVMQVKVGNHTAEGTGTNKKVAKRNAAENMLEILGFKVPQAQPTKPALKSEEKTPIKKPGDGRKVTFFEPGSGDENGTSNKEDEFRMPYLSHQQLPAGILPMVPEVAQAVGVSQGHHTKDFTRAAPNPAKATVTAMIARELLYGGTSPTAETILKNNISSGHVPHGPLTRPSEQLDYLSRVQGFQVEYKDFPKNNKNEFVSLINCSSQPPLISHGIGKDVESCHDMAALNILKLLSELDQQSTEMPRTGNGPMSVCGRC
inactive: [1] -0.051 | [2] -0.024 | [4] -0.023 | [6] -0.11 | [7] 0.032 | [8] 0.088 | [10] -0.047

SRC isoform 2 (UniProt P12931)
Chain of UniProt P12931 (P12931 whole entry, looked up): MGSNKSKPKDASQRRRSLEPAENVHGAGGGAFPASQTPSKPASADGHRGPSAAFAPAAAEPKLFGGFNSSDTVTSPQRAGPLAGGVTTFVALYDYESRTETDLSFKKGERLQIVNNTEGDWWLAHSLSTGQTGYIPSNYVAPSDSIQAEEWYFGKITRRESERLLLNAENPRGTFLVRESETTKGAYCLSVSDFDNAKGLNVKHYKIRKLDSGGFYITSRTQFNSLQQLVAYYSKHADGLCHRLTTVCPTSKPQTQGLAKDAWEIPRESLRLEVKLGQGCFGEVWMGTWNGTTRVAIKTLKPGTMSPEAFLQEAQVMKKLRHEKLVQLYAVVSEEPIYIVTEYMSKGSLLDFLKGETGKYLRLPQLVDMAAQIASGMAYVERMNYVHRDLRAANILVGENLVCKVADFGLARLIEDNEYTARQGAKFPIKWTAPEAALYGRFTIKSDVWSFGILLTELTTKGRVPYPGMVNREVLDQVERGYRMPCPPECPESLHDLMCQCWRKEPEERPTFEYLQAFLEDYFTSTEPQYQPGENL
inactive: [5] -0.023 | [9] 0.015 | [10] 0.012

SNIP1 (UniProt Q8TAD8)
inactive: [1] -0.1 | [2] 0.037 | [4] -0.078 | [7] -0.149

STK17A (UniProt Q9UEE5)
inactive: [1] 0.076 | [2] 0.188 | [4] 0.249 | [7] -0.387

SMPD2 (UniProt O60906)
inactive: [3] -0.169 | [5] -0.102 | [9] 0.029 | [10] 0.069

SPA17 (UniProt Q15506)
inactive: [3] -0.065 | [5] -0.041 | [6] 0.003 | [8] -0.015 | [9] 0.042
